Screens: PubChem BioAssay, Sanford-Burnham Center for Chemical Genomics
A selection: hits, their analogues and other compounds. The true share with any hit is near 4%.
CF NFkB inh: inhibitors of PAF-induced NF-kB signaling, primary screen, cell-based, GFP fluorescence, uHTS | inhibition, % at 5 µM | KKLEB NF-kB-GFP reporter, GFP fluorescence overnight | hit rate 0.86% among 360,000;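 active = at least 50% inhibition at 5 µM, scaled per plate between neutral and stimulator controls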;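 also: PAF is a Pseudomonas aeruginosa culture filtrate used as stimulus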
TWEAK Fn14 block: inhibitors of TWEAK-Fn14 signaling, primary screen, luciferase reporter cells, uHTS | TWEAK-stimulated Fn14 reporter cells, luciferase luminescence, 8 h | inhibition, % at 10 µM | hit rate 2% among 360,000 | AID 1159606, 2016; in the data active = inhibition above about 50%
Peg3 promoter: Peg3 promoter-driven luciferase inhibitors, primary screen, cell-based, HeLa, luciferase luminescence. inhibition, % at 20 µM. HeLa PEG-Prom luciferase reporter, overnight. hit rate 1.7% among 360,000. AID 588405, 2011;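 active = inhibition of at least 50% at 20 µM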
KKLEB cytotox: cytotoxicity in KKLEB CF airway cells, primary screen, cytotoxicity control for CF NF-kB inhibitor project, cell-based, uHTS, fluorescence assay plates; KKLEB CF airway cells viability, ATPlite luminescence, overnight; stronger effect = lower value; cells stimulated with P. aeruginosa culture filtrate; activity change (cytotoxicity), % at 5 µM; hit rate 0.36% among 360,000; AID 602141, 2011;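 active = corrected activity change at or below -50% at 5 µM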
HIF-2a inh: HIF-2a reporter inhibitors, primary screen, luminescence, 786-0 RCC cells | AID 624352, 2012 | hit rate 0.72% among 360,000 | inhibition, % at 18.8 µM | 786-0 RCC cells HIF-2a reporter, luciferase luminescence, overnight;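 active = inhibition of the luminescence signal of 40% or more relative to plate controls, in a single-dose primary screen at 18.75 µM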
TROY signal inh: inhibitors of TROY-driven NF-kB signaling, primary screen, Q293 LMP1-TROYcd cells, NF-kB luciferase, uHTS. AID 1347056, 2019. Q293 LMP1-TROYcd NF-kB luciferase reporter, 4 h. hit rate 0.98% among 360,000. inhibition, % at 10 µM;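 active = compounds whose plate-normalised and pattern-corrected inhibition of the luciferase reporter signal at the single screening dose is 50% or more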
Each line names hits and unclear results; the compound was inactive in the other large screens.

S=C(N/N=C1\CCc2ccccc21)NC1CCCCC1	TWEAK Fn14 block 74, TROY signal inh 71
Cc1cccc(C)c1N/C=C/c1onc(C)c1[N+](=O)[O-]	none
O=C(Nc1ccc2oc(-c3ccncc3)nc2c1)c1ccc2c(c1)OCCO2	none
CC(=O)c1cccc(NC(=O)C2Cc3c(-c4cccc(C(C)=O)c4)ccnc3O2)c1 (centres undefined)	none
O=C(CSc1nc2ccccc2s1)Nc1ccc(Cl)c(S(=O)(=O)N2CCOCC2)c1	TWEAK Fn14 block 64.9
CC(C)(C)OC(=O)NCCCCCNC(=O)c1nc[nH]c1C(=O)NCc1ccc(CNC(=O)OC(C)(C)C)cc1	TWEAK Fn14 block 96, Peg3 promoter 80, TROY signal inh 64
Cc1ccccc1NS(=O)(=O)c1ccc(C(=O)N2CCN(c3ccccc3O)CC2)cc1	none
Cc1cccc(/C=N/NC(=O)c2ccccc2OCc2cccc(Br)c2)n1	TWEAK Fn14 block 77
O=C(CSc1ncnc2c1oc1ccccc12)Nc1ccccc1C(F)(F)F	TWEAK Fn14 block 91, TROY signal inh 82
CC(C)OCCCN1CN(S(=O)(=O)c2ccccc2)c2nc3ccccc3nc21	TWEAK Fn14 block 77 (no result: TROY signal inh)
COc1ccc(S(=O)(=O)Nc2cccc3c2O[C@H](CN(C)S(=O)(=O)c2cn(C)cn2)[C@@H](C)CN([C@H](C)CO)C3=O)cc1	none
CC(C)n1ncc2c(C(=O)N3CCN(c4ccc(F)cc4)CC3)cc(-c3ccccc3)nc21	none
CC(=O)Nc1cccc(NS(=O)(=O)c2cn(C)c(=O)n(C)c2=O)c1	none
Cc1ccc(-n2nc3c(N4CCC(C(=O)NCCc5ccco5)CC4)nnc(C)c3c2C)cc1	none
COc1cc(-c2nc(C(=O)NCC3CCCO3)cc3c2[nH]c2ccccc23)cc(OC)c1OC (centres undefined)	TWEAK Fn14 block 59, Peg3 promoter 57
N#Cc1ccccc1S(=O)(=O)N1CCC(C(=O)Nc2cccc(C(=O)NC3CC3)c2)CC1	none
O=C(CN1C(=O)CC(c2ccco2)Sc2ccccc21)NCC1CCCO1 (centres undefined)	none
CC1CCCC(NC(=O)COC(=O)CN2C(=O)C3CCCCC3C2=O)C1C (centres undefined)	TWEAK Fn14 block 50
Cc1ccc2nc3c(cc(C(=O)NCCc4ccccc4)c(=N)n3CCN3CCOCC3)c(=O)n2c1	none
COc1ccccc1CN1CCNC(=O)C1CC(=O)NCCCN1CCCC1=O (centres undefined)	none
CCOc1ccc(CCNC(=O)COC(=O)CNS(=O)(=O)c2ccc(C)cc2)cc1OCC	none
Cc1ccc(NS(=O)(=O)c2ccc(Cl)c(NC(=S)NC(=O)C3CCCCC3)c2)cc1Cl	TWEAK Fn14 block 65
CCNc1ccc(Br)cc(C(=O)/C=C/c2c(Cl)cccc2Cl)c1=O	Peg3 promoter 104, HIF-2a inh 68
Cc1nnc(NC(=O)CCS(=O)(=O)c2ccccc2)s1	none
CCc1cc2c(=O)[nH]c(-c3ccccn3)nc2s1	Peg3 promoter 96
COc1ccc2nc(SCC(=O)Nc3ccc4c(c3)OCCO4)[nH]c2c1	TWEAK Fn14 block 89, TROY signal inh 69
Cc1cc(C(=O)OCC(=O)Nc2cccc([N+](=O)[O-])c2)c(C)o1	none
Cc1cccc(N(C(=O)CNC(=O)c2ccco2)C(C(=O)NCC2CCCO2)c2ccccc2)c1 (centres undefined)	TWEAK Fn14 block 67
CCN(CC)CCNc1ccc(CO)c2oc3cc(Cl)ccc3c(=O)c12	Peg3 promoter 100.8
O=C(Nc1ccc(Cl)cc1)Nc1ccccc1Sc1ncc([N+](=O)[O-])s1	none
CCc1noc(C)c1C(=O)NCCc1c[nH]c2ccccc12	none
COc1cc(C(=O)NCC(=O)OCC(=O)N2CCc3ccccc32)cc(OC)c1OC	none
NC(Cc1ccc(Cl)cc1)c1csc(NC(=O)Nc2ccccc2-c2ccccc2)n1 (centres undefined)	Peg3 promoter 89.6
O=C(CSc1cn(CCNC(=O)c2ccc3ccccc3c2)c2ccccc12)NCc1ccco1	TWEAK Fn14 block 60
O=C(COc1cccc2c1CCNC2=O)Nc1ccc(F)cc1	none
CCC(C)C(NC(=O)CCC(=O)OCC(=O)[C@@]1(O)CCC2[C@@H]3CCC4=CC(=O)C=C[C@]4(C)C3[C@@H](O)C[C@@]21C)C(=O)O (some centres undefined)	CF NFkB inh 74.0
COCC(=O)OC1CCn2c1nc1c2C(=O)C(C)=C(NC(C)=O)C1=O (centres undefined)	CF NFkB inh 91.3, TWEAK Fn14 block 101.3, Peg3 promoter 84.9, KKLEB cytotox -68.3, TROY signal inh 54.5
CCOc1cc(N2CCOCC2)c(OCC)cc1NC(=O)c1c(-c2ccccc2)noc1C	none
CC(=O)c1cccc(S(=O)(=O)Nc2cccc(S(=O)(=O)NC3=NCCC3)c2)c1	none
COc1ccc(C(C)(C)C)cc1NC(=O)CNc1cccc2ccccc12	TWEAK Fn14 block 58
COc1ccc(C2CC(=O)N(CC(=O)NCC3CCCO3)c3ccccc3S2)cc1 (centres undefined)	TROY signal inh 52
COc1cc(/C=C/C(=O)N2CCCN(C(=O)/C=C/c3cc(OC)c(OC)c(OC)c3)CC2)cc(OC)c1OC	none
COCCCNS(=O)(=O)c1ccc2[nH]c3c(c2c1)CCCCC3	TWEAK Fn14 block 84
O=C(c1cccc(Cl)c1)N1CCN(c2ccc3c(c2)C2CC3CCN2C(=O)OCc2ccccc2)CC1 (centres undefined)	none
COc1cc2c(c(OC)c1OC)-c1ccc(NC(=O)c3ccc(F)cc3)c(=O)cc1[C@@H](NC(C)=O)CC2	none
O=C(Nc1ccc(Br)cc1F)c1ccc2c(c1)OCCO2	TWEAK Fn14 block 51
COc1ccc2nc(NC(=O)c3cccc(-c4cc5ccccc5oc4=O)c3)sc2c1	CF NFkB inh 60, Peg3 promoter 99, KKLEB cytotox -54
Nc1ccc(O)c(-c2nc3ccccc3s2)c1	none
O=c1[nH]c(=S)[nH]nc1Cc1ccccc1	none
CC(C)C[C@]1(c2ccccc2)ON(c2ccccc2C(F)(F)F)C1=O	none
O=C(Nc1cc2c(cc1Cl)-c1ccc([N+](=O)[O-])cc1C2=NO)C(F)(F)F	Peg3 promoter 57.3
Cc1ccc([N+](=O)[O-])cc1S(=O)(=O)N(C(=O)c1ccncc1)c1ccc2oc3c(c2c1)CCCC3	none
COC(=O)C1=C(C(=O)OC)[C@@H]2N(C)c3ccc(OC)cc3[C@@]23C[C@@H](C(=O)OC)N(C(=O)c2ccc(Br)cc2)C3=N1	CF NFkB inh 54.7, TWEAK Fn14 block 53.4, Peg3 promoter 79.0
O=C(CN1CCN(S(=O)(=O)c2ccccc2)CC1)NC(=O)NCc1ccccc1	none
CC(C)c1ccc(/C=C/C(=O)Nc2nc3ccc([N+](=O)[O-])cc3s2)cc1	none
O=C(NCC1(N2CCOCC2)CCCCC1)c1ccc(Cl)c(S(=O)(=O)NCc2ccco2)c1	none
CC(C)c1ccc(NC(=O)Nc2nc(C(N)C(C)C)cs2)cc1 (centres undefined)	Peg3 promoter 96
CCc1nnc(NS(=O)(=O)c2ccc(NC(=S)NC(=O)c3ccc(OC)c(OC)c3)cc2)s1	none
CCCCCCCCCCCCCCC[C@@H](O)[C@@H](N)CO	Peg3 promoter 51
NS(=O)(=O)c1ccc(N/N=C/c2cn(-c3ccccc3)nc2-c2cccs2)c([N+](=O)[O-])c1	CF NFkB inh 88, KKLEB cytotox -82
COc1ccc(OC)c(NC(=O)Nc2c(O)ccc3ccccc23)c1	none
